Screens from PubChem.
This is one part of a sample in which hits are shown more often than they occur.
Tgondii IFNg = inhibitors of Toxoplasma gondii growth with IFN-gamma; 69,000 compounds, 3.8% hits; Toxoplasma gondii growth in IFN-gamma-treated host cells; active compounds read low; activity change, negative = inhibition, % (no concentration beside the values); in the data active = activity change below about -70%, passing the limit was not always enough;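 note: host cells are HeLa cells infected with Toxoplasma gondii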
Of the large screens only hits and unclear results are named; the others gave an inactive call; ! = not confirmed by another sample.

OC1(c2ccc(Cl)c(Cl)c2)CSc2nc3cc(C(F)(F)F)ccc3n21 (stereo not given)	Tgondii IFNg -83.6
O=C(NCCCNC(=O)c1ccco1)c1cnccn1	none
CC(C)Oc1ccc(C(=O)NCCc2csc(-c3ccc(Cl)cc3)n2)cc1	none
CCn1c(C)cc(C)c(C(=O)N2CCOC(c3ccc(Cl)cc3)C2)c1=O (stereo not given)	none
COc1ccc(C)cc1NC(=O)Cn1ncc2c(N3CCN(c4ccccn4)CC3)ncnc21	none
Cc1ccc(CNc2c(-c3cnc(N(C)C)nc3)nc3cnccn23)cc1	none
O=C(Cn1ncc2c(N3CCCC3)ncnc21)Nc1ccc(Br)cc1	none
CN1CCN2CCN(C(=O)c3n[nH]c(=O)c4ccccc34)CC2C1=O (stereo not given)	none
COc1cccc(-c2cc(C(=O)NC3=NS(=O)(=O)c4ccccc43)on2)c1	none
Cc1cccc(N(C)S(=O)(=O)c2csc(C(=O)NCc3cccnc3)c2)c1	none
CN1CC2(CCCN(C(=O)CCCn3cncn3)CC2)OC1=O (stereo not given)	none
COc1cccc(C(=O)N2CCc3c([nH]c4ccccc34)C2c2ccc(Cl)cc2)c1 (stereo not given)	Tgondii IFNg -99.5
Cc1ccc(S(=O)(=O)N2CCC3(CC2)Nc2ccccc2-n2cccc23)cc1C	none
Cc1cccc(S(=O)(=O)N2CC(C(=O)N3CCCC3)C3(CCOCC3)C2)c1 (stereo not given)	none
CN(C)S(=O)(=O)c1ccc2c(c1)cc(C(=O)NC1CCCCCCC1)n2Cc1ccncc1	Tgondii IFNg -74
CCOC(=O)c1cc(C(=O)OC)c(C)nc1N1CCCN(Cc2ccc(F)cc2)CC1	Tgondii IFNg -77
O=C(NCCc1csc(-c2ccc(F)cc2)n1)C12CC3CC(CC(C3)C1)C2	none
CC(C)Oc1ccc(CNC(=O)c2nc(Nc3ccccc3)c3ccccc3n2)cc1	none
O=C(c1ccco1)N1CCCC2(CC(Oc3cccnc3)CO2)C1 (stereo not given)	none
O=c1[nH]nc(Cc2ccncc2)n1CCc1ccccc1F	none
CNc1ccccc1C(=O)N1CCCN(C(=O)COC)CC1	none
Cc1ccccc1N1CC2(CCN(C(=O)C3CC3)C2)CC1=O (stereo not given)	none
Nc1nc2c(cnn2CCc2ccccc2)c2nc(-c3ccco3)nn12	none
CCn1nc(CC(C)C)cc1C(=O)N1CCn2cncc2C1	none
CC1(C(=O)NCc2ccc(F)cc2F)CCN(C(=O)c2ccc(C(C)(C)C)cc2)CC1	Tgondii IFNg -90.8
Cc1ccccc1SCC(=O)N1CCNCC1C(=O)N1CCOCC1 (stereo not given)	none
OCCn1c(-c2cccc3cccnc23)nc2ccccc21	none
CN(Cc1ccccc1)S(=O)(=O)c1cc2c3c(c1)CCC(=O)N3CCC2	none
Cc1ccc(C2c3[nH]c4ccccc4c3CCN2C(=O)c2cccnc2)cc1 (stereo not given)	none
CCN1c2ccccc2C(=O)NC12CCN(C(=O)Cc1ccccc1C)CC2	none
Cc1cc(C)c(NC(=O)C(=O)NCCc2csc(-c3cccc(F)c3)n2)c(C)c1	Tgondii IFNg -80
COc1ccc(CC(=O)NCCc2csc(-c3ccc(F)cc3)n2)cc1OC	none
Cc1ccc(S(=O)(=O)N2CCC3(CC2)Nc2ccc(C)c(C)c2-n2cccc23)cc1C	none
CC(C)Cn1c(CN(C)Cc2ncc[nH]2)nc2ccccc21	Tgondii IFNg -84
CC(C)[C@H](NS(=O)(=O)c1ccc(-c2ccc(Br)cc2)cc1)C(=O)O	none
O=C(c1cnccn1)N1CCC(c2nc3ccc(-c4cccc(F)c4)cn3n2)CC1	Tgondii IFNg -72
O=C(COc1ccc(Cl)cc1)Nc1ccc(Cl)cn1	none
Cc1ccsc1C(=O)N1CCc2nc(N3CCOCC3)nc(NC(C)C)c2C1	none
CNc1cc(C2CCCNC2)nc(CN(C)C(=O)Cc2cccc(F)c2)n1 (stereo not given)	none
NCC1Cc2cc(-c3ccccc3OCCn3ccnc3)cc(Cl)c2O1 (stereo not given)	Tgondii IFNg -81
Cc1cc(C)n(-c2ccc(-n3cnnc3)cc2)n1	none
O=C1COC2(CCN(C(=O)c3ccc[nH]3)CC2)CN1CC1CC1	none
COc1ccc(CCNC(=O)COc2ccc(Br)c(C)c2)cc1OC	none
O=C(CCc1ccco1)N1CC[C@@H](c2ccc3ccccc3c2)[C@H](O)C1	none
Cc1ccc(-c2nnc(-c3nc(NCc4cccc(F)c4)c4ccccc4n3)o2)cc1	none
[O-][NH2+]c1ccc(O)c2ncccc12	Tgondii IFNg -83.7!
O=C(c1n[nH]c2c1CCCC2)N1CCC(c2[nH]ncc2-c2ccccc2)CC1	none
CCCc1[nH]c(=O)cc2cc(OC)c(OC)cc12	none
COc1ccc(C2c3[nH]c4ccccc4c3CCN2C(=O)c2ccncc2)cc1 (stereo not given)	none
Cc1ccc(C(=O)Nc2ccc(Oc3cc4cnn(C)c4cc3-c3cn[nH]c3)c(F)c2)c(=O)n1-c1ccc(F)cc1	Tgondii IFNg -74
Cc1nc2c(c(N(C)CCCc3cnn(C)c3)n1)CNC2	none
Nc1ccc2ncnc(NCCc3ccc(Oc4ccccc4)cc3)c2c1	Tgondii IFNg -70.6
Cc1cccc(-c2nnc(-c3nc(N4CCOCC4)c4ccccc4n3)o2)c1	none
O=C(CC(c1cccc(O)c1)c1ccccc1Cl)NCc1ccncc1 (stereo not given)	none
CCCNC(=O)c1cn(-c2nc(CNc3cccnc3)c3ccccn23)cn1	none
C=C(NC(=O)C(=C)NC(=O)c1csc(C2=N[C@H]3c4csc(n4)[C@H]4NC(=O)c5csc(n5)[C@H]([C@@](C)(O)[C@@H](C)O)NC(=O)[C@H]5CSC(=N5)/C(=C/C)NC(=O)[C@H]([C@@H](C)O)NC(=O)c5csc(n5)[C@]3(CC2)NC(=O)[C@H](C)NC(=O)C(=C)NC(=O)[C@H](C)NC(=O)[C@H](C(C)CC)N[C@@H]2C=Cc3c([C@H](C)O)cc(nc3[C@H]2O)C(=O)O[C@@H]4C)n1)C(N)=O (stereo not given in full)	none
N#Cc1ccccc1-c1ccccc1C#N	none
Cc1nc(-c2ccc(F)cc2)sc1CCNC(=O)Cc1ccc(F)cc1	none
O=C(CNC(=O)c1ccc(Cl)cc1)NO	none
CCSc1nc(CC(=O)NCCc2c[nH]c3ccccc23)cs1	none
CCN1c2cc(C)ccc2-n2cccc2C12CCN(S(=O)(=O)c1ccc(C)cc1)CC2	Tgondii IFNg -86
O=C1NC(=Nc2ccc(Cl)cc2)SC1Cc1ccccc1 (stereo not given)	Tgondii IFNg -92
CCn1c(C2CCN(c3cc(N4CCOCC4)ncn3)CC2)nn(C)c1=O	none
Cn1nc(C(=O)N2CCOCC2)c2c1CN(Cc1ccoc1)C2	none
Cc1ccc(C(C)CCN2CCN(Cc3cccc(F)c3)C(=O)C2)o1 (stereo not given)	none
CO[C@@H]1CN(C)C(=O)c2cc(NC(=O)Nc3c(C)noc3C)ccc2OC[C@H](C)NC[C@H]1C	none
COc1ccc(CN2CCC3(CC2)CC(c2cccnc2)CO3)cc1 (stereo not given)	none
CC1CCN(S(=O)(=O)c2ccc3c(c2)CCC(=O)N3CC(=O)Nc2ccc(C(C)C)cc2)CC1	Tgondii IFNg -73
O=c1ccc2cc(S(=O)(=O)N(Cc3ccco3)C3CCCC3)ccc2[nH]1	none
O=C(Nc1ccccc1)[C@@H]1CCS(=O)(=O)[C@H]2CN(Cc3ccc(F)cc3)C[C@@H]12	none
CCN1c2cc(C)ccc2-n2cccc2C12CCN(S(=O)(=O)c1ccc(OC)c(OC)c1)CC2	none
